Screening data as filed in PubChem.
This is a sample that favours compounds with a hit; in the whole collection about 4.9% have one here.
HSP90 inh: blocks HSP90-mediated luciferase refolding in reticulocyte lysate. AID 1789. Rabbit reticulocyte lysate, luciferase refolding luminescence, 3 h. actives 0.91% (n = 290,000). inhibition, % at 5.6 µM;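 active means inhibition above the screen-wide mean plus 3 SD, computed separately per campaign, cut at about 16% in these data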;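 further: 0% = DMSO wells and 100% = 60 µM geldanamycin wells; inhibitors lower the luminescence because luciferase stays unfolded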
dFosB act: enhances mouse delta FosB homodimer DNA binding. P13346. purified delta FosB, TAMRA-CDK5 oligo fluorescence polarization; percent of positive-control signal above neutral wells. activation, % at 25 µM. actives 0.99% (n = 340,000). AID 493131;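 active means mean activation above about 17%, with every replicate also reaching it, limit read from the data, passing the limit was not always enough; inconclusive means only one of the two conditions met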
Target sequence (P13346 whole entry, looked up): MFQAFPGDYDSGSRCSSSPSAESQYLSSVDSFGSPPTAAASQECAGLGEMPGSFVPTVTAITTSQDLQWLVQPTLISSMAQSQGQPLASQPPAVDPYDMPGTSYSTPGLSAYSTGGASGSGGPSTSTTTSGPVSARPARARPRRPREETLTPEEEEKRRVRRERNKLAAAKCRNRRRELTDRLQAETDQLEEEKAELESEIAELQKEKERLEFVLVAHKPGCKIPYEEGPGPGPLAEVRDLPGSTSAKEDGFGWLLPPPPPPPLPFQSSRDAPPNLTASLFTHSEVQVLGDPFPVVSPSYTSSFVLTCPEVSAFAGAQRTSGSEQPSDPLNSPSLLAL
HSF1 inh: HSF1 inhibition | NIH3T3-HGL HSE-luciferase, MG132-induced, luminescence 8 h; active compounds read low | activity change, negative = inhibition, % at 7.5 µM (by protocol) | actives 0.77% (n = 300,000) | AID 2098;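 active means more than half of replicate wells show activity change below -50%, luminescence cut by over half; inconclusive means some wells, but at most half, below -50%; inactive means no replicate well below -50%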;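 further: luciferase reports HSF-1 transcriptional activity via heat shock element; 0% = median of DMSO wells and -100% = zero luminescence signal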
MPTP block: inhibitors of mitochondrial permeability transition pore; AID 602449; isolated mouse mitochondria, Ca2+ swelling absorbance, 30 min; inhibition, % at 10 µM; actives 1.4% (n = 360,000);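 active means inhibition of 50% or more, scaled per plate between neutral and stimulator controls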;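 further: 0% = DMSO wells given calcium and 100% = 1 mM EGTA wells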
HSF1 activator: increases HSF-1 driven luciferase reporter signal | activation, % at 9 µM | actives 1.7% (n = 300,000) | NIH3T3-HGL HSF-1 luciferase reporter, MG132, 8 h; 100% = twice DMSO control signal;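 active means mean replicate activation of at least 50% with a set share of replicates each reaching 50%; inconclusive means only one of those two conditions met; inactive means mean below 50% and too few replicates reaching it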;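 further: 0% = median of the neutral control wells and 100% = twice that signal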
Platelet DG rel: modulates dense granule release in human platelets. human platelet-rich plasma, SFLLRN dense granule ATP release, luminescence. inhibition, %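 (compounds screened at 7.5 µM in platelet-rich plasma)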. actives 0.22% (n = 300,000). AID 1663;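 active means mean replicate score, as percent of positive control, at or above 50; inconclusive means mean below 50 but at least one replicate at or above 50; inactive means mean and every replicate below 50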
HSP90 inh confirm: HSP90 inhibition, confirmation assay; shares compounds with HSP90 inh; rabbit reticulocyte lysate, luciferase refolding luminescence, 3 h; inhibition, % at 5.9 µM; actives 64% (n = 2,300); in the data active means inhibition above about 18%;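 further: 0% = vehicle wells and 100% = reference inhibitor wells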
FLuc counter: firefly luciferase inhibition, HSP90 counter-screen; shares compounds with HSP90 inh; purified native firefly luciferase, luminescence; inhibition, % at 5.9 µM; actives 48% (n = 2,300);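 active means inhibition above the mean inhibition of all tested sample wells plus 3 SD, cut at about 10% in these data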;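 further: 0% = DMSO with luciferase and 100% = wells lacking luciferase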
Starred values were filed as active, the others as inactive; ? = inconclusive; . = no result given.

SMILES | HSP90 inh | dFosB act | HSF1 inh | MPTP block | HSF1 activator | Platelet DG rel | HSP90 inh confirm | FLuc counter
COCCCN1C(=O)C(CC(=O)NCCN2CCOCC2)CC(C(=O)N2CCOCC2)=C1C (stereo not drawn) | . | . | . | 0 | . | . | . | .
CCC(=Cc1ccc(CC)cn1)CC | 2 | 3 | -3 | -1 | 21 | -6 | . | .
Cc1cc(C)cc(Nc2ncc3c(n2)CCCC3=O)c1 | 17* | 5 | 9 | 0 | 27 | 6 | 43* | 23*
COCCn1c(C)c(C)c2c(NCCc3ccccc3)ncnc21 | 60* | -3 | -73* | 2 | -76 | -7 | 63* | 63*
CCC(=O)Nc1cccc(NC(=S)NC(=O)c2ccc(Cl)cc2)c1 | -3 | -1 | 17 | 5 | 64* | -16 | . | .
CC1CCc2nc(NC(=O)c3ccco3)sc2C1 (stereo not drawn) | 54* | -1 | -21 | -2 | -27 | 11 | 82* | 77*
CC(Oc1ccc2c(c1)oc(=O)c1ccccc12)C(=O)NC(Cc1c[nH]c2ccc(O)cc12)C(=O)O (stereo not drawn) | 47* | 2 | 1 | 0 | -10 | -3 | -2 | -5
O=C(O)c1cccc(NC(=O)C23CC4CC(C2)CC(n2cnc(Cl)n2)(C4)C3)c1 | 5 | -1 | 4 | -1 | -18 | -2 | . | .
O=C(CC1CS(=O)(=O)CC1CC(=O)Nc1ccc2c(c1)OCCO2)Nc1ccc2c(c1)OCCO2 (stereo not drawn) | 59* | 3 | -82* | 2 | -86 | 10 | 68* | 62*
Cc1cc(C)c(S(=O)(=O)N2CCCCC2CCNC(=O)C(=O)NC2CC2)c(C)c1 (stereo not drawn) | . | -2 | 2 | -2 | 13 | 0 | . | .
Cc1ccc(C(=O)NCC(=O)OC(C)C(=O)Nc2ccc(N3CCOCC3)cc2)s1 (stereo not drawn) | 20* | -9 | 3 | -1 | -2 | 0 | -4 | -13
C=CC[n+]1c(-c2ccc(C)cc2)csc1Nc1ccc(NC(C)=O)cc1 | -1 | -5 | . | -1 | . | 20 | . | .
Oc1ccccc1-c1cc(-c2ccco2)[nH]n1 | -2 | -4 | 9 | 10 | 25 | 10 | . | .
CCc1nnc(NC(=O)c2ccc(OC)cc2OC)s1 | 21* | -26 | 16 | -1 | 24 | -7 | 47* | 43*
Cc1cc(Br)ccc1OCC(=O)N1CCCCCC1 | 5 | -1 | 7 | 1 | 16 | -1 | . | .
COc1cc(/C=N/Nc2ccc(Cl)c(C(=O)O)c2)ccc1OC(=O)c1cccs1 | 21* | 3 | . | 0 | . | . | 61* | -24
O=C(OCc1ccccc1)N1CCC2CC1c1cc(-c3cc4ccccc4o3)ccc12 (stereo not drawn) | . | . | . | -2 | . | . | . | .
O=C(OCc1ccccn1)C1CCN(C(=O)c2ccc(Cl)cc2)CC1 | . | -3 | 1 | 3 | 4 | 18 | . | .
COc1cccc(NC(=O)CSc2nnc(Cn3cnc([N+](=O)[O-])n3)n2C)c1 | -1 | 2 | -3 | 11 | 2 | 5 | . | .
CCOC(=O)C(CN1CCCC1)c1ccccc1 (stereo not drawn) | . | 0 | -8 | 0 | -10 | 0 | . | .
Cc1c(O)ccc(C(=O)CN2CCN(Cc3ccc4c(c3)OCO4)CC2)c1O | 84* | -4 | -7 | 0 | -18 | 6 | -7 | -11
Cc1ccc(OCc2nnnn2-c2ccccc2)cc1 | 75* | 0 | 6 | 1 | -2 | 16 | 1 | -2
CCN(CC)c1ccc(/C=N\NC(N)=O)cc1 | 2 | -2 | -2 | 1 | -7 | 1 | . | .
Cc1cc(NC(=O)c2ccc(C)s2)n(-c2ccccc2)n1 | 1 | -5 | -1 | -2 | 24 | 3 | . | .
CCCN(CCC)S(=O)(=O)c1cc2c3c(c1)CCN3C(=O)CC2 | 0 | -7 | 2 | -1 | 6 | 5 | . | .
CN(C)c1ccc(N=Nc2cccc(F)c2)cc1 | 39* | -1 | 6 | 0 | -2 | -41 | 47* | 41*
Cc1ccc2oc(/N=C(\N)NC(=O)C(C)(C)C)nc2c1 | 81* | -5 | -91* | -3 | -93 | 24 | 85* | 83*
O=c1nc(N/N=C/c2c[nH]c3ccccc23)cn[nH]1 | 27* | 7 | 10 | 1 | 21 | 46 | 30* | 14*
C=CCOc1ccc(CN(C)c2ccc(S(=O)(=O)N3CCN(C)CC3)cc2[N+](=O)[O-])cc1 | . | -2 | . | 0 | . | . | . | .
CCOc1cc(/C=C2/C(=O)N(c3ccccc3)N=C2C)ccc1OC(=O)c1ccco1 | 27* | -5 | 9 | 1 | 30 | 3 | -8 | 4
